INHIBITION data for 109 compounds are collected here from ChEMBL document CHEMBL4513216, “Probing the Open Global Health Chemical Diversity Library for Multistage-Active Starting Points for Next-Generation Antimalarials” (ACS Infect Dis, 2020).

Hit rate of the full screen: of about 69,000 compounds, about 8,600 (12%) showed an effect of 50% or more. Shown is part of a subset that was picked to be rich in strong results.

In this experiment the test system is Plasmodium berghei. Briefly: Screen against P. berghei liver stage (PbLuc), transformed with Luciferase, at 10uM. In kind it is functional, HepG2. Conditions: tested at 10 uM.
For `CCc1nnc2n1CCN(C(=O)c1cnc(-c3cccs3)s1)C2`, the INHIBITION is 19.3%. Turning to `Cc1ccc(-c2nc(CN3CCC(C(=O)N(C)C)CC3)cs2)o1`, the INHIBITION is given as 39.5%. Take `Cn1cnc2cc(C(=O)NS(=O)(=O)c3ccc(F)cc3)ccc21`: the INHIBITION is reported as 28.4%. For `CS(=O)(=O)N1CCC(Cc2cnc(Br)cn2)C1` (centres undefined), the INHIBITION is -29.9%. The result for `CC(C)Nc1nc(O)cc(C2CC(=O)N(Cc3ccccn3)C2)n1` (centres undefined) reads -23.8%. In the case of `CCOCc1ccccc1NC(=O)NCC(C)(O)c1cccs1` (centres undefined), the INHIBITION came to 0.734%. As to `c1cnc(N2CCC3(CCN(CC4CCOC4)CC3)CC2)nc1` (centres undefined), the INHIBITION is given as 15.6%. `CCNc1ncc(C(=O)N[C@@H](C)[C@H](O)c2ccccc2)cn1`: the INHIBITION was determined as 71.2%. The value for `O=S(=O)(C1CC1)N1CCO[C@H]2[C@H](OCCN3CCCC3)CC[C@@H]21` was -9.67%; that for `Cn1cc(S(=O)(=O)NC(=O)C2(c3ccccc3)CCC2)cn1` was 2.97%.

On to `COCC[C@]1(O)CCN(Cc2nc(C)c(C)s2)C[C@H]1C`, for which the INHIBITION was -47.4%. The value for `COCCC1COC2(CCN(C(=O)c3ccco3)CC2)C1` (centres undefined) was 29.6%; that for `Cc1ccc2oc(CNC(C)c3nnc4n3CCCC4)cc2c1` (centres undefined) was 50.1%. Regarding `CN(Cc1ccc2c(c1)OCCO2)Cc1nnnn1-c1ccccc1`, the INHIBITION turned out to be 51.2%. The result for `Cc1nc(CNCc2ccc(N3CCC(CO)CC3)nc2)cs1` reads -11.6%; that for `CC(NCCN1CCN(C(=O)C2CCCC2)CC1)c1cnn(C)c1` (centres undefined), 17.1%. The value for `COCCN1CCCC2(CCN(c3ccsc3)C2=O)C1` (centres undefined) was 39.2%; that for `CN1CC2(CCN(Cc3cccnc3)CC2)c2cc(F)ccc21` was -29.8%; that for `COc1cccc(-c2noc(C3CCN(CC(N)=O)C3)n2)c1` (centres undefined) was 41.2%.

In the case of `O=C(c1cc(C2CC2)nc2onc(-c3ccccc3)c12)N1CCOCC1`, the INHIBITION was 51.7%.

Regarding `CC(C)Oc1ccc(C(=O)N2CCC(Nc3cccnn3)CC2)cn1`, the INHIBITION was found to be -73.2%. `Cc1ccc(C)c(NC(=O)Cn2nc(C)c(C#N)c2N)c1`: the INHIBITION worked out at 14.6%.

Turning to `Cc1cn2nc(N3CCn4c(nnc4C(C)C)C3)sc2n1`, the INHIBITION came out at 7.81%. Turning to `O=C(N1CCCC1)N1CCn2c(nnc2C2CCCN2)C1` (centres undefined), the INHIBITION was 27.5%. The result for `O=C(Cn1c(=O)n(Cc2ccco2)c2ncccc21)NC1CCCCC1` reads 53.5%; that for `Cc1cc(CN(C)C(=O)C(c2ccccc2F)N(C)C)ccn1` (centres undefined), 30%.

Turning to `COC(=O)CNC(=O)CCc1cc(Cl)cs1`, the INHIBITION is 36.3%. The result for `Fc1ccc(OCCCN2CCCC(Cn3cncn3)C2)cc1` (centres undefined) reads 5.9%; that for `O=C(Cc1cccs1)N1Cc2nc(COCC3CC3)oc2C1`, 18.6%.

Regarding `Cc1ccc(C(=O)N2CCO[C@H]3[C@H](OCc4ccccn4)CC[C@@H]32)o1`, the INHIBITION turned out to be -31.3%. Regarding `Cc1nn(C)c(Cl)c1C1CCCN1CC(=O)N1CCOCC1` (centres undefined), the INHIBITION is reported as 33.6%. `Cc1ccc(-c2cccc(-c3ccn(CCN4CCCC4)n3)c2)nn1`: the INHIBITION was 46.8%.

On to `c1ccc2cc(OCCCN3CCn4c(nnc4C4CC4)C3)ccc2c1`, for which the INHIBITION stood at 35.9%.

As to `Cc1ccc(N(CCC#N)C(=O)CN2CCCC2c2ccsc2)cc1` (centres undefined), the INHIBITION is 3.45%. The value for `Cc1cc(NC(=O)c2nc(N3CCCC3)ncc2Cl)nc(C(C)C)n1` was 66.8%; that for `CN(C)CCN1CC2(CCC1=O)CCN(C(=O)c1ccn(C)n1)CC2` was 35.1%; that for `CC(=O)N1CCC2(CCN(C(=O)c3ccc(Cl)c(C(F)(F)F)c3)C2)C1` (centres undefined) was 50.9%.

Take `CN(C)C(=O)CNC(=O)c1ccc(Cl)cc1F`: the INHIBITION was found to be -12.6%. With `CN(C)c1cc(C2CCCN2C(=O)c2ccc(=O)n(C)c2)ccn1` (centres undefined), the INHIBITION was found to be -76.7%.

Consider `COCCN1CCC(CNC(=O)c2c[nH]c(=O)c(Cl)c2)CC1`, for which the INHIBITION is given as -16%. The value for `COC(=O)c1sc2cccc(F)c2c1CNC(=O)C1CC1` was 34.6%; that for `CN1CCC2(CCN(S(=O)(=O)c3ccc(-c4cnco4)s3)CC2)C1` was 28.4%; that for `Cn1ccnc1-c1ccc(NCC2COc3ccccc3O2)nn1` (centres undefined) was -9.17%.

In the case of `O=C(NC[C@@H]1CCCO1)c1ccc(S(=O)(=O)N[C@@H]2CCNC2)cc1`, the INHIBITION stood at 2.55%. As for `CC(C)c1nc(O)c2nnn(C[C@H]3CCCN(Cc4cccs4)C3)c2n1`, the INHIBITION was 2.55%. The value for `CC(C)NC(=O)N1CCN(CC2CC2)CC2(CNC(=O)C2)C1` (centres undefined) was 69.6%; that for `CN(C)CCN(C)C[C@@H]1CN(C(=O)NC2CCCC2)C[C@@H]1CO` was 27.4%; that for `CCC1=N[C@@]2(CC[C@@H]3CN(CC4CC4)C[C@@H]32)C(=O)N1C` was 24.5%. The value for `CCn1c(C2CCCN(Cc3ccc(F)cc3Cl)C2)nn(C)c1=O` (centres undefined) was -36.4%; that for `COc1cc(C(=O)N2CCCC(c3cc(C)[nH]n3)C2)ccc1C` (centres undefined) was 24%.

Consider `O=C(NCc1cccc(F)c1)N1CCc2ncnc(NC3CC3)c2CC1`, for which the INHIBITION was 16.8%. The value for `CCSc1ccc(C(=O)N2CCC3(CC2)[C@H](O)C[C@@H]3O)s1` was 16.7%; that for `O=S(=O)(c1ccccc1)N1CCN(CCn2ccnc2)CC1` was -26.6%; that for `COCCC(=O)N[C@H]1CC[C@H](Nc2nccc(-c3ccncc3)n2)C1` was 61.5%.

Turning to `Cc1cccc(CN2C[C@@H]3CCCO[C@@H]3[C@H](Nc3ccccn3)C2)n1`, the INHIBITION is 25.3%. The value for `Cn1ncc2c1C(COCC1CC1)CN(C(=O)c1ccoc1)C2` (centres undefined) was 25.6%. `Cc1cnc(N2CCCn3c(nnc3CN(C)C(C)C)C2)nc1`: the INHIBITION turned out to be -19.2%. As for `CCOC(=O)CCn1cnc2onc(-c3ccc(OC)cc3)c2c1=O`, the INHIBITION was found to be 71.4%. With `CN(C)CCN1CCC2(CCN(C(=O)c3ccncc3)CC2)C1=O`, the INHIBITION amounted to 13.7%. The value for `CN(C)C(=O)N1CC2(CCNCC2)c2cc(F)ccc21` was -15.5%. The value for `Cc1ccc(O)c(CN2CCCCC2CCN2CCOCC2)c1` (centres undefined) was 30.3%; that for `O=c1c(Cc2ccccc2)c(O)ccn1CCc1ccccc1` was 56.2%; that for `CCc1cc(NCCCN(C)C2CCCC2)ncn1` was -13.1%. As for `Cc1ccc(-c2noc(CN3CC(n4cc(C)cn4)C3)n2)cc1`, the INHIBITION is reported as 90.9%. For the compound `COCCC(=O)N1CCCC1c1csc(Nc2ccccn2)n1` (centres undefined), the INHIBITION stood at 30.8%. With `Cc1ccccc1N1CCCN(C(=O)CCc2nncn2C)CC1`, the INHIBITION is reported as 49.3%. For the compound `CCCC1(NC(=O)C(c2ccc(F)cc2)N(C)C)CC1` (centres undefined), the INHIBITION is 53.6%. As to `OC1CCN(c2cncc(CCC3CCCN3)n2)CC1` (centres undefined), the INHIBITION was found to be 9.575%. For `CC1CCN(c2nc3cn(C4CCS(=O)(=O)C4)c(=O)c-3c[nH]2)CC1` (centres undefined), the INHIBITION was -16.3%. Take `Cc1cccc(C)c1OCC(O)CNCc1c(C)nn(C)c1N(C)C` (centres undefined): the INHIBITION was 19.4%.

Consider `N#CCSCCCN1CCN(C(=O)c2ccccc2F)CC1`, for which the INHIBITION was 69.7%. The value for `O=C(NCc1ccco1)[C@H]1CC[C@@H]2[C@@H](CCN2c2ncc(F)cn2)O1` was 38.1%; that for `C1CC(NCc2nnc(C3CC3)o2)CN(Cc2noc(C3CC3)n2)C1` (centres undefined) was -19.9%. With `CCc1ccccc1OCCCN(C)C(=O)C1CCCN1C(N)=O` (centres undefined), the INHIBITION stood at -40.4%. Take `NC(=O)CCn1cc(CNCCCc2csc(N)n2)c2ccccc21`: the INHIBITION amounted to 29%. `CCCc1cncnc1N1CCC2(CCC(=O)N(CCCO)C2)CC1`: the INHIBITION came out at -43.8%.

For the compound `CS(=O)(=O)CCSCc1ccc(Br)c(F)c1`, the INHIBITION was 50.7%. Regarding `CC(C)(C)c1nc(NS(=O)(=O)c2ccc(F)cc2)no1`, the INHIBITION amounted to 51.6%. In the case of `CCOCC1CN(Cc2ccncc2)Cc2nn(C)cc21` (centres undefined), the INHIBITION is on record as 29.9%. The result for `O=C(c1cc(=O)n(-c2ccccc2)[nH]1)N1CCCC(c2ccn[nH]2)C1` (centres undefined) reads 55%; that for `CCOC(=O)[C@]12CCCN(Cc3nccs3)C[C@H]1CN(C(C)=O)C2`, -1.64%. Take `Cn1nccc1C(=O)N1CCOC(Cc2cccnc2)C1` (centres undefined): the INHIBITION is listed as 39.2%.

`OCCOc1cc(F)ccc1NCc1ccc(F)c(F)c1`: the INHIBITION came out at -16.8%. The value for `CCNC(=O)c1ncn2c1CN(C)S(=O)(=O)c1ccccc1-2` was -1.53%; that for `Cc1ccc(C2CN(CCCC#N)CCO2)c(C)c1` (centres undefined) was -3.47%. In the case of `O=C(c1nc(N2CCCC2)ncc1Cl)N1CCN(Cc2ccsc2)CC1`, the INHIBITION was 72.1%. The result for `Cc1ccc(C2CN(CCCS(=O)(=O)C(C)C)CCO2)c(C)c1` (centres undefined) reads -20.3%; that for `CSc1ccc(C(=O)N2CCOCC2c2c(C)n[nH]c2C)o1` (centres undefined), 57.45%; that for `CN(CCSc1nncn1CC(F)(F)F)c1ccccc1`, -31.4%.

Consider `CN1CCC(N(CCc2ccccc2)C(=O)c2ccc(C#N)nc2)CC1`, for which the INHIBITION is 12.5%. The result for `CCC(CO)NCc1ccc(-c2ccc(F)c(Cl)c2)o1` (centres undefined) reads 18.8%. The result for `Cc1noc(C)c1-c1cc(CCC2CN(CCC(N)=O)CCO2)ncn1` (centres undefined) reads -2.2555%; that for `OC1(CN2CCCC2)CCCN(Cc2cnc(-c3ccco3)nc2)C1` (centres undefined), 61%; that for `COc1c(C)cnc(CN(C)C2CCN(C3CCOCC3)CC2)c1C`, 7.24%.

As to `CC(C)CC(=O)N1CCN(C(=O)NC(C)C)CC2(CC(=O)N(C)C2)C1` (centres undefined), the INHIBITION was 34.4%. The value for `CC(C)(C)c1n[nH]c(C2CN(C(=O)CCc3ccco3)CCO2)n1` (centres undefined) was 18.15%; that for `Cc1nc(-c2ccccc2)cc2nn(CC(N)=O)c(=O)n12` was 28.6%. The result for `CN(Cc1ccoc1)c1ccc(-c2nccn2C)nn1` reads -120%; that for `Cc1cc(C)nc(N2C[C@H]3OC(=O)N(CCc4cccc(Cl)c4)[C@H]3C2)n1`, -17.8%; that for `CC(C)CN1CC[C@@H]2[C@H](CC1)N(C(=O)c1ccccc1)CCS2(=O)=O`, 36.9%.

Regarding `COc1ccc(F)c(-c2nccn2CCN2CCCC2)c1`, the INHIBITION is given as 18.2%.

Take `Cc1ccc(S(=O)(=O)N2CCC(N3CCCCC3)CC2)cc1C`: the INHIBITION amounted to 45.4%. In the case of `O=C(O)CC1COCCN1C(=O)C1(c2ccc(Cl)cc2)CCC1` (centres undefined), the INHIBITION came to 1.74%.

As to `Cn1ccnc1CN1CCC2(CCC(=O)N2CCN2CCCC2)CC1`, the INHIBITION is on record as 35.2%.

For the compound `O=C1CC2(CCCNC2)C(=O)N1Cc1cccc(F)c1` (centres undefined), the INHIBITION is listed as 0.112%. The result for `CC(C)c1nccn1C1CCCN(C(=O)CCNS(C)(=O)=O)C1` (centres undefined) reads 36.1%; that for `CC(C)N(C)Cc1cnc2n1CCN(Cc1cccc(F)c1)C2`, -22.1%; that for `c1cn(-c2cnc(C3CCCNC3)cn2)cn1` (centres undefined), 24.4%.

Consider `CCN1CCc2c(cccc2NC(=O)N(C)C2CCSC2)C1` (centres undefined), for which the INHIBITION came out at 50.8%.
